# Wnt bcat act = Wnt/beta-catenin pathway activators, primary screen, cell-based, plate reader, single point; AID 743398, 2014; Wnt/beta-catenin reporter cell assay, activator; actives 1.2% (n = 300,000); activation, % at 9.35 µM; in the data active = activation above about 30%, passing the limit was not always enough; inconclusive = no clear call, values can overlap the other calls
# MITF act = activators of MITF-driven TRPM1 promoter reporter, primary screen, cell-based, SK-MEL-5, luciferase, single point; activation, % at 12.5 µM; SK-MEL-5 TRPM1-promoter luciferase, 24 h; % of positive control, neutral wells = 0; actives 0.75% (n = 300,000); AID 588334, 2011;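 active = mean activation of at least 80% with every replicate also reaching 80%; inconclusive = mean reaches 80% but some replicate falls short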
# Glyco luc inh = increase of ERlucT glycosylation luciferase signal, primary screen, N-linked glycosylation inhibitor project, D54 ERlucT cells, luminescence, set 2 | reporter increase, % at 12.5 µM | D54 ERlucT glycosylation luciferase reporter, 24 h; percent of 100 nM tunicamycin response | actives 0.23% (n = 360,000);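 active = mean luciferase reporter signal, scaled so untreated is 0 and the glycosylation-blocking control 100, at or above a set limit in every replicate; inconclusive = mean reaches the limit but not every replicate does; inactive = mean below the limit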;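 note: luciferase carries N-glycosylation sites so blocking glycosylation raises the light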
# Vif imaging = HIV Vif self-association inhibitors, primary screen, imaging, HEK293T, single point. HEK293T cells, Vif self-association by quenched fluorescence, 24 h. inhibition, % at 7.49 µM. actives 0.35% (n = 340,000); in the data active = inhibition above about 50%, passing the limit was not always enough; inconclusive = no clear call, values can overlap the other calls; inactive = below about 31%
# esBAF inh = Bmi1 luciferase reporter increase in mESCs, primary screen, esBAF inhibitor project, mouse ES cells, Bmi1 luciferase knock-in, single point; 24 h; 100% = twice the neutral-well signal; reporter increase, % at 12.5 µM; actives 2% (n = 350,000); AID 602393, 2012; in the data active = activation above about 40%; inconclusive = no clear call, values can overlap the other calls;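 note: a rise in the Bmi1 reporter signal indicates esBAF inhibition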
# PvdQ inh = P. aeruginosa PvdQ acylase inhibitors, primary screen, biochemical, fluorescence, plate reader and imaging, single point; PvdQ acylase [Pseudomonas aeruginosa LESB58]; purified PvdQ acylase; inhibition, % at 10 µM; actives 0.063% (n = 340,000); AID 488965, 2010; in the data active = inhibition above about 30%, passing the limit was not always enough; inconclusive = no clear call, values can overlap the other calls
# A number is an active result; n = inactive; u = inconclusive; x = no result given. An excerpt weighted towards active compounds, which were near 2.9% of everything screened.
SMILES,Wnt bcat act,MITF act,Glyco luc inh,Vif imaging,esBAF inh,PvdQ inh
Cc1ccc(NC(=O)CC2CCCC2)c(Br)c1,n,n,n,n,50.0,n
COc1ccccc1N1CCN(C(=O)CSc2ccccc2)CC1,x,n,n,n,49,n
N#CC(=C1CCCC1)c1nc(-c2cc3ccccc3oc2=O)cs1,n,87.8,n,n,107.8,n
Cc1cc(CN2CCCCC2)oc1C(=O)O,n,n,n,n,x,n
COc1ccccc1NC(=O)N(C)C[C@@H]1OCc2ccccc2-c2c(n(C)c3ccccc23)C(=O)N([C@H](C)CO)C[C@H]1C,x,x,x,x,n,x
CCN(CC)c1nc2c(c(=O)[nH]c(=O)n2C)n1Cc1ccccc1,n,x,n,n,n,n
COc1ccc(-c2ccc(SCC(=O)N3CC(=O)Nc4ccccc43)nn2)cc1,n,n,n,n,49.3,n
CC(C)Oc1ccccc1C1Nc2ccccc2C(=O)N1c1ccc2c(c1)OCCO2 (stereo not given),x,n,n,n,n,n
O=C(O)c1cccc(Nc2ccnc(Nc3cccc(C(=O)O)c3)n2)c1,n,n,n,140,n,n
Cc1ccc2nc(-c3ccc(O)cc3)oc2c1,n,n,n,n,n,32
O=[N+]([O-])c1ccc(Sc2cccc3cccnc23)cc1,n,n,n,n,46.3,n
Cc1ccc(C(=O)Nc2ccc3c(c2)OCO3)o1,x,n,n,x,48,n
Cc1nc(C(C)NC(=O)CCc2nnc(CCCc3ccccc3)o2)c(C)s1 (stereo not given),64,100,n,n,70,n
O=C(Nc1ccc2c(c1)OCCO2)c1ccc(Br)o1,55,n,n,x,n,n
CC(C)CN1C(=O)c2ccc(NC(=O)C3CC3)cc2C1=O,n,n,n,n,n,n
c1ccc(-c2ccc(C3=Nn4c(nnc4-c4cc(-c5ccccc5)n[nH]4)SC3)cc2)cc1,n,n,n,n,n,n
COc1ccc(CN(C)C(C)C(=O)Nc2ccc(S(=O)(=O)N3CCOCC3)cc2)c(OC)c1 (stereo not given),n,n,n,n,x,n
Cc1ccc(S(=O)(=O)N2CCN(C(=O)c3ccccn3)CC2)c(C)c1,n,n,n,n,x,n
CCCNC(=O)N(C)C[C@H]1Oc2ncc(C#CC3(O)CCCC3)cc2C(=O)N([C@H](C)CO)C[C@@H]1C,x,x,x,x,n,x
O=C(O)c1ccc(N/N=C/c2ccncc2)cc1,n,n,n,n,x,n
C[C@@H]1CCCCO[C@H](CN(C)C(=O)Cc2ccccc2)[C@H](C)CN([C@H](C)CO)C(=O)c2cc(NS(=O)(=O)c3ccccc3)ccc2O1,x,x,x,x,n,x
C[C@@H]1CN([C@@H](C)CO)C(=O)c2cc(NS(C)(=O)=O)ccc2O[C@@H](C)CCCCO[C@@H]1CN(C)C(=O)NC1CCCCC1,x,x,x,x,n,x
CC=Cc1ccc2n(c1=O)C[C@@H]1[C@@H](CO)[C@H](C(=O)NCCC)[C@H]2N1C(=O)c1ccccc1F (mixture of isomers),x,x,x,x,n,x
Cc1c(C(=O)Nc2ccccn2)oc2ccccc12,u,n,n,n,n,n
CCC(C)c1ccc(NC(=O)c2cccnc2)cc1 (stereo not given),x,89,n,n,50,n
SMILES,Wnt bcat act,MITF act,Glyco luc inh,Vif imaging,esBAF inh,PvdQ inh
Cc1ccc(-c2csc3nnc(SCC(=O)Nc4nsc(-c5ccccc5)n4)n23)cc1,x,n,n,n,n,n
Nc1ncccc1OCc1ccc(Cl)c(Cl)c1,47,x,n,n,x,n
CCCNC(=O)[C@@H]1[C@@H](CO)[C@@H]2Cn3c(cccc3=O)[C@H]1N2Cc1cc(F)ccc1F,x,x,x,x,n,x
O=C(O)c1ccc2c3n(nc2c1)-c1ccc(Cl)cc1CO3,35.8,x,x,x,x,x
Cc1c(-c2ccccc2)n[nH]c1C(=O)NN,n,n,n,n,x,n
CCN1[C@H](C(=O)OC)[C@@H](CO)[C@@H]2Cn3c(ccc(-c4cccc(C(=O)N(C)C)c4)c3=O)[C@@H]21,x,x,x,x,n,x
Fc1ccc(-n2nnc(-c3cccnc3Cl)n2)cc1,n,n,n,n,n,n
O=C(Nc1ccc2ccccc2n1)C1CCCCC1,48.1,x,n,n,n,x
COc1cccc(NC(=O)COC(=O)c2c(NC(C)=O)sc(C)c2C)c1,n,n,n,n,n,n
CCOC(=O)N1CCC(N2CCCC(C(=O)c3cc(F)ccc3OC)C2)CC1 (stereo not given),50,n,n,n,x,n
CC(=O)Nc1sc(C)c(C)c1C(=O)OCC(=O)Nc1ccccc1,n,n,84.6,n,n,n
CC(C)(C)c1nnc(N/N=C/c2cc(Br)ccc2O)n(N)c1=O,32.9,n,n,n,x,n
O=C(COc1ccc(N2C(=O)c3ccccc3C2=O)cc1)c1ccccc1,n,n,n,n,x,n
CC(C)C#Cc1cnc2c(c1)C(=O)N([C@H](C)CO)C[C@H](C)[C@@H](CN(C)C(=O)CCN1CCCCC1)O2,x,x,x,x,n,x
CCCNC(=O)N1C[C@@H](O)COC[C@@H]2O[C@@H](CC(=O)N[C@@H]3CCN(Cc4ccccc4)C3)CC[C@H]21,x,x,x,x,n,x
Cc1cc(C)nc(N(C#N)Cc2ccc(Cl)cc2)n1,n,n,n,n,x,36
Cc1noc(C)c1NC(=O)N(C)C[C@H]1Oc2ccc(NC(=O)Nc3ccc4c(c3)OCO4)cc2C(=O)N([C@@H](C)CO)C[C@H]1C,x,x,x,x,n,x
COc1ccc2c(c1)Cc1sc(NC(=O)c3ccccc3)nc1-2,50.5,n,n,n,x,n
Cn1nnnc1SCc1ccc(C(=O)Nc2ccc(Br)cc2)cc1,x,n,n,81,72,n
CNC[C@H]1OCCCC[C@@H](C)Oc2ccc(NC(=O)c3ccncc3)cc2C(=O)N([C@@H](C)CO)C[C@H]1C,x,x,x,x,n,x
O=C(CCC1CCCC1)Nc1ccc([N+](=O)[O-])cn1,x,n,n,n,58.6,n
C[C@H]1CN([C@@H](C)CO)C(=O)c2cc(C#Cc3ccccn3)cnc2O[C@H]1CN(C)CC1CCCC1,x,x,x,x,n,x
CS(=O)(=O)c1ccc(-c2sc3ccccc3c2C(=O)N2CCN(c3ccc(F)cc3)CC2)cc1,45,94,n,n,n,n
CO[C@H]1CN(C)C(=O)c2cc(NC(=O)C3CCCC3)ccc2OC[C@@H](C)N(C)C[C@@H]1C,x,x,x,x,n,x

# Screens deposited in PubChem BioAssay by Broad Institute.
